In the library only some 7.5% were active in any assay of this set; here they are far more common.
Luc counter – Kinase-Glo luciferase inhibition (counter-screen); Kinase-Glo luciferase, ATP luminescence, 8 min; AID 1379; Potency, µM (highest dose often 38.3 µM), for the others: top-dose activity change, negative = inhibition, hits mostly inhibitors; actives 0.28% (n = 200,000); Q27757; also: % is scaled to controls: 0 for no effect and ±100 for the full control effect; nearly all actives have a fitted effect of over 60% in size
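Light output from Kinase-Glo luciferase with luciferin and 10 uM ATP in 50 mM imidazole pH 7.2, KCl, MgCl2, Tween 20, BSA; compound pin-delivered, 8-min ambient incubation, then luminescence read.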
SMN2 splice enh – enhancers of SMN2 splice variant expression | HEK293 SMN2-luciferase splicing reporter, luminescence, 30-36 h | Potency, µM (series often up to 46.1 µM), for the others: at the highest dose activity change, positive = activation, most hits filed as activators | actives 2.8% (n = 210,000) | AID 1458; also: % of control where 0% means no effect; nearly all actives have a fitted effect of over 55% in size
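qHTS luciferase splicing reporter: luminescence rises when SMN2 exon 7 is included in transfected HEK293 cells. Compound exposure lasted 30-36 h at 37C, with 4.5 mM final sodium butyrate as control, followed by a ONE-Glo read.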
FLuc counter – inhibits or activates purified firefly luciferase, miR-21 counter-screen; Potency, µM (doses to about 57.5 µM), for the others: top-dose activity change, negative = inhibition, most hits filed as inhibitors; AID 588342; P08659; actives 6.9% (n = 360,000); purified FLuc, Km substrates, luminescence inhibition;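 also: plate controls were vehicle for no effect and reference inhibitor for full effect; nearly all actives have a fitted effect of over 55% in size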
Target sequence (P08659 whole entry, looked up): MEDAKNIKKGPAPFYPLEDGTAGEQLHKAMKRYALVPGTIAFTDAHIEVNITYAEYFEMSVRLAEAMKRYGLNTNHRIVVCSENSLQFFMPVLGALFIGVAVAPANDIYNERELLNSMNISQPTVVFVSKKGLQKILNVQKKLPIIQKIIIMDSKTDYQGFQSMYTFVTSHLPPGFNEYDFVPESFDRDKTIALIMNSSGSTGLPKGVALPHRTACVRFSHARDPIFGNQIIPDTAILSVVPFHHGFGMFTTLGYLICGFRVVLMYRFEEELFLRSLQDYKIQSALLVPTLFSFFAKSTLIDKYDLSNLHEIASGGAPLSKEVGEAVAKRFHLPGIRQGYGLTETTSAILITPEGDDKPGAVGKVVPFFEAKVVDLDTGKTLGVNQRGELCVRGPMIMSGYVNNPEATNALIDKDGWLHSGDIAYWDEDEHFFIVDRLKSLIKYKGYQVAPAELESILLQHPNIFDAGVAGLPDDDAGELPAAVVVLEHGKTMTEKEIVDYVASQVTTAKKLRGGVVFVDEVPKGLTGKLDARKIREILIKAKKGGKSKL
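Purified P. pyralis luciferase (10nM final) with 10uM D-luciferin and 10uM ATP (Km levels) in 50mM Tris acetate pH 7.5, 10mM Mg acetate, 0.01% Tween-20, 0.05% BSA; qHTS 6-point titration, ~60 µM downward; luminescence read.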
ELG1 genotox – genotoxicity induction in ELG1-luciferase HEK293T cells | HEK293T ELG1-luciferase reporter, luminescence, 16 h | Potency, µM (series often up to 46 µM), inactives show top-dose activity change, positive = activation, most hits filed as activators | actives 1.3% (n = 330,000); also: % of control where 0% means no effect; nearly all actives have a fitted effect of over 60% in size
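Genotoxicity was scored as increased ELG1-luciferase reporter signal, measured by ONE-Glo luminescence (30 min, room temperature). Compound or vehicle exposure of the HEK293T reporter cells lasted 16 hr at 37°C.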
Rab9 prom act – Rab9 promoter activation | Huh7 Rab9 promoter-luciferase reporter, luminescence, 24 h | Potency, µM (series often up to 9.22 µM), without a hit: top-dose activation, negative = inhibition, hits mostly activators | actives 2.8% (n = 320,000); also: % of control where 0% means no effect; nearly all actives have a fitted effect of over 60% in size
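Huh7 cells stably carrying a Rab9 promoter-luciferase reporter, 1500 cells per well in OP-MEM I with 10% FBS, treated with compound 24 hours at 37C. Luciferase activity read by luminescence after 10 minutes with Amplite reagent.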
NPC1 prom act – NPC1 promoter activation; Huh7 NPC1 promoter luciferase reporter, 24 h; Potency, µM (highest dose often 9.22 µM), for inactives: at the highest dose activation, actives largely listed as activators; actives 2.4% (n = 320,000); AID 485313; also: % of control where 0% means no effect; nearly all actives have a fitted effect of over 60% in size
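Cells: Huh7 expressing luciferase under the NPC1 promoter, 1500/well. Seeded 2 h, compound added, incubated 24 h at 37 °C. Luciferase reagent, 10 min ambient, then luminescence.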
* hit, by the source's call; ? = inconclusive; nt = not tested or not shown. Calls follow the shape of the dose curve; as a rule, active = well fitted curve in the direction sought with a large enough effect; inconclusive = small, poorly fitted or top-dose-only effect, or another doubt; inactive = no such curve, though single readings can be large; an effect the other way counts as inactive or inconclusive. Potency is read from the fitted curve at half-maximal effect.

SMILES	Luc counter	SMN2 splice enh	FLuc counter	ELG1 genotox	Rab9 prom act	NPC1 prom act
COc1ccccc1CNC(=O)CCNS(=O)(=O)/C=C/c1ccc(C)cc1	nt	nt	nt	0%	nt	nt
Cc1ccc2nc(-c3ccc(NC(=S)NC4CC(C)(C)NC(C)(C)C4)cc3)sc2c1	-8%	?	11µM*	?	?	?
Cc1ccc(NC(=O)c2cncc(Br)c2)c(O)c1	-1%	?	17µM*	-1%	?	?
CCOc1ccc2c(c1)nc(SCC(=O)c1cccs1)n2C	-3%	23%	12µM*	?	25%	?
CCC(NC(=O)c1cc(COc2c(F)cccc2F)on1)c1ccncc1 (stereo not given)	nt	nt	-3%	-3%	-1%	9%
Cc1cc(C)n2nc(C(=O)N/N=C/c3cn(C)nc3C)nc2n1	nt	nt	4%	2%	-7%	-4%
CCOc1ccccc1CNC(=O)C1CCN(C(=O)N2CC(CC)Oc3ccc(C)cc32)CC1 (stereo not given)	nt	nt	-3%	nt	nt	nt
CCC(=O)NC(=S)Nc1ccc(NC(=O)CC)cc1	-1%	12%	-7%	0%	0%	-3%
CCc1c(-c2ccccc2)nc2sc3c(c2c1N)CCCC3	nt	nt	1.7µM*	-4%	?	26%
O=C(CNC(=O)c1ccccc1F)NCCOc1ccccc1Cl	-2%	9%	2%	1%	0%	-3%
COc1ccc(/C=N/NC(=O)c2cccc(NC(=O)c3ccc(Cl)cc3)c2)c(OC)c1	0%	?	2.7µM*	3%	?	24%
Cc1c(Cl)cccc1Nc1nc(N)nc(CSCCO)n1	3%	1%	2%	-2%	-2%	2%
CCc1c(C2(O)CCCCC2)[nH]c2ccc(C(F)(F)F)cc12	nt	nt	-13%	-5%	-8%	0%
COc1ccc(OCc2cc(C(=O)N(C)Cc3nnc(C)o3)no2)c(Cl)c1	nt	nt	8.5µM*	?	3.5µM*	3.2µM*
CCN1/C(=C/C(=O)c2ccco2)Sc2ccccc21	-7%	14%	24µM*	0%	?	4%
CCc1nn(CC(=O)NCCN(CC)CC)c(=O)c2cc3occc3n12	nt	-8%	-3%	nt	nt	nt
Cc1cc(C)c2c(N)c(C(=O)Nc3ccc(C)c(C)c3)sc2n1	nt	nt	1.7µM*	1.2µM*	0.63µM*	1µM*
Cc1nn(C)cc1S(=O)(=O)N1CCCCC1C (stereo not given)	nt	nt	2%	1%	0%	5%
O=C1CCCN1CCCN=c1c([N+](=O)[O-])nn(-c2ccc(Cl)cc2)n1O	2%	8%	-2%	13%	18%	11%
COc1ccc(-n2cc(C(=O)Nc3ccccc3C#N)c3ccccc3c2=O)cc1	nt	nt	1%	nt	nt	nt
O=C(NCC1CCCO1)C1CCN(C(=O)c2ccc(Cl)cc2)CC1 (stereo not given)	-3%	-16%	2%	2%	-19%	0%
O=C(CSc1ncnc2ccccc12)c1ccc2c(c1)OCCO2	nt	nt	3.4µM*	?	2.8µM*	?
Cc1ccc(S(=O)(=O)n2nc(-c3ccccc3)nc2NCc2ccccc2Cl)cc1	nt	2%	3%	nt	nt	nt
O=C(/C=C/c1ccc(OC(F)F)cc1)Nc1cccc(S(=O)(=O)N2CCOCC2)c1	nt	nt	4.8µM*	-28%	2%	15%
O=C(Nc1cccc(C(=O)N2CCN(c3ccc(F)cc3)CC2)c1)c1nsc2ccccc12	nt	nt	0.85µM*	nt	nt	nt
CCCCOC(=O)Nc1nc2ccccc2s1	-7%	25µM*	1.1µM*	?	4µM*	2.8µM*
O=C(O)Cn1c(SCc2cccc3ccccc23)nc2ccccc21	2%	4%	17µM*	0%	-3%	-6%
COC(=O)c1sccc1NC(=O)c1cccc(OC)c1	-3%	0%	?	1%	0%	10%
CCN(CC)C(=O)c1cc(-c2ccc(Br)cc2)on1	0%	?	9.5µM*	?	3.2µM*	2µM*
CCCCNC(=O)/C=C/c1cccs1	-2%	11%	?	14%	18%	10%

Assay outcomes as filed in PubChem BioAssay.
